Drawing on PubChem BioAssay AID642 (Vanderbilt High Throughput Screening Facility, 2007), this text covers luminescence for one molecule.

Structures are written as SMILES. In all, about 2,200 compounds went through this assay and about 2,000 (91%) were called active.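 The calls were made as follows: active = luminescence in either of two replicates above the same-plate mean plus 3 SD of the low-dose dopamine control; inactive = the rest.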 So high a share suggests a set chosen from earlier hits. The list is a sample of the results.

D(1A) dopamine receptor (Homo sapiens), sequence (P21728 whole entry, looked up): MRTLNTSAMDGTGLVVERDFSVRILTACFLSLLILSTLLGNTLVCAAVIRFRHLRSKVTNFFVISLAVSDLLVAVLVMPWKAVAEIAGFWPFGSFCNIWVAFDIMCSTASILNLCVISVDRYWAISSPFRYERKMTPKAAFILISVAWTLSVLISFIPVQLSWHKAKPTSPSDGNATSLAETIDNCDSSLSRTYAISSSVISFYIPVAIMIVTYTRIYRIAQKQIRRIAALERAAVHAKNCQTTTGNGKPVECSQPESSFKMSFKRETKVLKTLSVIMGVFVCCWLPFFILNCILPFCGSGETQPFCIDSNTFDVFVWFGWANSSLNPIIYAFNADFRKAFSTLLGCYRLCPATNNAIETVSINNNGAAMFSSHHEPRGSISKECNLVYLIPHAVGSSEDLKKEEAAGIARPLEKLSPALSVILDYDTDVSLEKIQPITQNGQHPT

The test addresses D(1A) dopamine receptor (Homo sapiens) (UniProt P21728). As to the kind of experiment: potentiation of dopamine EC30 D1 response – cell-based, HEK293 D1, CRE-luciferase, duplicate, confirmation (AID 642). As to conditions: at 10 µM, stronger effect = higher value.
For `CCC(=NCc1ccco1)c1c(O)n(Cc2ccccc2)c(=O)[nH]c1=O`, the luminescence was 18900 (active).
